Data reported in PubChem BioAssay (NCI).
“And” between values parts separate entries of the source, which are not always exact repeats. Equal entries are not always repeated. Compounds without any hit were thinned out: in the full panel of roughly 83,000, 20% have a hit.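 96-well plates, one dose, 48 hours. Percent growth reported; active if below 10.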 Unmarked numbers belong to inactive results. The source made the active and inactive calls.

System: HCT-15 colon
Assay: NCI-60 one-dose screen, 48 h (100 = growth as untreated, 0 = no growth, -100 = all killed)
Details: 10 µM unless noted

SMILES | growth
COc1ccc(/C(C)=C(\c2ccc(OCCN3CCCCCC3)cc2)c2ccc(OC(=O)C3CCCCC3)cc2)cc1 | -76.7% (active)
N=c1c2c(-c3ccccc3)c(-c3ccccc3)oc2ncn1NC(=O)c1cccnc1 | 95.6%
O=C(Nc1cc(C(F)(F)F)cc(C(F)(F)F)c1)c1cc(Cl)ccc1O | -39.7% (active) and -24.9% (active)

System: SNB-75 CNS
Assay: as above
Details: 10 µM unless noted

SMILES | growth
C[N+]1=C(/C=C\C=C\c2ccccc2)C(C)(C)c2ccccc21 | 81.8%
O=C(/C=C/C12c3ccccc3C(c3ccccc31)C1C(=O)NC(=O)C12)c1ccncc1 (configuration not stated) | 13.7%
CN1CCN(Cc2ccc(NC(=O)c3nc4ccc5[nH]ncc5c4c4c3CCCC4)cc2C(F)(F)F)CC1 | -90% (active)
CC(=O)c1nn(-c2ccccc2)/c(=N/N=Cc2cn(-c3ccccc3)nc2-c2cc3ccccc3oc2=O)s1 | 104%
CN1CCN(Cc2ccc(NC(=O)c3cccc(C#Cc4c(N)ncc5ccc(F)cc45)c3)cc2C(F)(F)F)CC1 | -92.4% (active)
CCN(C(=O)N1CCN(c2cc3c(cc2F)c(=O)c(C(=O)O)cn3C2CC2)CC1)c1nc(-c2ccccc2)cs1 | 31.3%
COc1ccc(-c2ccccc2)cc1-c1c(Nc2cc(Cl)cc(Cl)c2O)c(=O)c1=O | -8.42% (active)
COc1cc(CO)cc2cc3ccccc3nc12 | 74.7%
N=C(N)c1ccc(-c2ccc(-c3ccc(Cl)c(Cl)c3)s2)cc1 | 103%
Cc1c(C(=O)OCCCCOC(=O)c2c(C)n(C)c3scc[n+]23)[n+]2ccsc2n1C | 80.5%
COc1ccc(/C(C)=C(\c2ccc(OCCN3CCOCC3)cc2)c2ccc(OC(=O)C3CCCCC3)cc2)cc1 | 110%
CCOc1ccccc1NC(=O)c1cc2ccccc2cc1O | 87.7%
O=S(=O)(Nc1ccc(F)cc1)c1ccc(-c2cnc(C3CC3)o2)cc1 | 0.813% (active)
CN(C)c1ccc2nc3ccc(=O)cc-3sc2c1 | 94.9% and 36.7%
COC(=O)N/N=C/c1c[n+]([O-])c2ccccc2[n+]1[O-] | 100%
COc1cc(F)c(/C=C/c2cc(/C=C/c3cc(OC)c(OC)cc3F)n(-c3cc(F)cc(F)c3)n2)cc1OC | 105%
Clc1ccc(CNc2ccc3nc(CCC4CCCCC4)[nH]c3c2)cc1 | 77.2%
FC(F)(F)Sc1ccc(/C=C/c2cc(/C=C/c3ccc(SC(F)(F)F)cc3)n(-c3ccccc3)n2)cc1 | 82%
CC(=O)N1N=C(c2ccc(Nc3nc(Nc4ccc(F)cc4)nc(Nc4ccc(F)cc4)n3)cc2)CC1c1ccccc1 (configuration not stated) | 80.1%
COC1/C=C/OC2(C)Oc3c(C)c(O)c4c(O)c(c(C=NOC(c5ccccc5)c5ccccc5)c(O)c4c3C2=O)NC(=O)/C(C)=C/C=C/C(C)C(O)C(C)C(O)C(C)C(OC(C)=O)C1C (configuration not stated) | 17.2%

SMILES | growth
Nc1ccccc1SC(CC(=O)c1ccccc1)c1ccc([N+](=O)[O-])cc1 (configuration not stated) | 84.6% and 80.8%
Cc1ccc(/C=C/c2c(C(=O)/C=C/c3ccccc3)c(C)nc3ccccc23)cc1 | 29%
COc1ccc(/C=C(\C#N)c2cc3ccccc3[nH]2)cc1 | 18.6%
Cc1ccc(Cl)cc1N1CCN(C(=O)[C@@H]2C[C@@H]2c2ccc(F)cc2)CC1 | 96.2%
COc1ccc(/C=C2/C(=O)N=C3N2NC(c2ccccc2)=CN3c2ccccc2)cc1 | 98.1%
COc1ccc2nc3cc(Cl)ccc3c(NCCCNCCC(C)O)c2c1 (configuration not stated) | -58.8% (active)
COc1ccc(-c2nc(Cl)c3c(C)nn(-c4ccc(F)cc4)c3n2)cc1 | 104%
C=CCOc1ccc(/C=C2\SC(=S)N(CCc3ccc(O)cc3)C2=O)cc1 | 82%
O=C1N=c2ccccc2=C1c1sc(=S)n(C2CC(=O)N(c3ccc(Cl)cc3)C2=O)c1O (configuration not stated) | 86.1%
COc1c(O)c(O)cc2c3c(oc12)CC(c1ccc2c(c1)OCO2)CC3=O (configuration not stated) | 84.5%
O=C(c1cccc(Br)c1)N1CCN(c2ccnc3cc(Cl)ccc23)CC1 | 117%
Cc1ccc(S(=O)(=O)OC[C@@]2(C)CC[C@]3(C)CC[C@]4(C)C(=C3C2)C=C[C@@H]2[C@@]3(C)CCCNC(C)(C)[C@@H]3CC[C@]24C)cc1 | 82.9%
Oc1ccccc1C=Nc1ccc(N2CCN(c3ccccc3)CC2)cc1 | 79.9%
Fc1ccc(NC(c2ccc(F)cc2)C2CCN(CCCCc3ccccc3)CC2)cc1 (configuration not stated) | 63.4%
NCCOCCOc1ccccc1 | 106%
COc1ccc(/C=C/C(=O)c2cc3c(N)c(C(=O)Nc4ccccc4)sc3nc2C)cc1 | 11.9%
COc1ccc(/C(C)=C(\c2ccc(OCCN3CCCCCC3)cc2)c2ccc(OC(=O)C3CCCCC3)cc2)cc1 | -11.1% (active)
N=c1c2c(-c3ccccc3)c(-c3ccccc3)oc2ncn1NC(=O)c1cccnc1 | 105%
O=C(Nc1cc(C(F)(F)F)cc(C(F)(F)F)c1)c1cc(Cl)ccc1O | -64.9% (active) and -39.3% (active)
